Source: PubChem (National Center for Advancing Translational Sciences (NCATS))
An excerpt weighted towards active compounds, which were near 5.8% of everything screened.
RORgamma inh = blocks mouse ROR gamma transcriptional activity; P51450; Drosophila S2 Gal4-RORgamma UAS-luciferase reporter, 20 h; Potency, µM (doses to about 53.6 µM), inactives show at the top dose activity change, negative = inhibition, most hits filed as inhibitors; 310,000 tested, 5.4% active; also: potency is read from the fitted curve at half-maximal effect; % is scaled to controls: 0 for no effect and ±100 for the full control effect; nearly all actives have a fitted effect of over 60% in size
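Luciferase reporter read in Schneider cells carrying Gal4-RORγ (mouse) and UAS-Photinus luciferase; cells given compound 1 h before 700 uM copper sulfate induction, then incubated 20 h at ambient temperature.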
TRPV1 potentiator = human TRPV1 potentiation | 320,000 tested, 0.02% active | Q8NER1 | potentiation, % at 8.33 µM | AID 540277 | TRPV1-expressing cells, Fluo-8 calcium influx, capsaicin EC20 potentiation; in the data active = potentiation above about 80%; inconclusive = between about 30% and that limit; also: 0% is about no effect
Target sequence (Q8NER1 whole entry, looked up): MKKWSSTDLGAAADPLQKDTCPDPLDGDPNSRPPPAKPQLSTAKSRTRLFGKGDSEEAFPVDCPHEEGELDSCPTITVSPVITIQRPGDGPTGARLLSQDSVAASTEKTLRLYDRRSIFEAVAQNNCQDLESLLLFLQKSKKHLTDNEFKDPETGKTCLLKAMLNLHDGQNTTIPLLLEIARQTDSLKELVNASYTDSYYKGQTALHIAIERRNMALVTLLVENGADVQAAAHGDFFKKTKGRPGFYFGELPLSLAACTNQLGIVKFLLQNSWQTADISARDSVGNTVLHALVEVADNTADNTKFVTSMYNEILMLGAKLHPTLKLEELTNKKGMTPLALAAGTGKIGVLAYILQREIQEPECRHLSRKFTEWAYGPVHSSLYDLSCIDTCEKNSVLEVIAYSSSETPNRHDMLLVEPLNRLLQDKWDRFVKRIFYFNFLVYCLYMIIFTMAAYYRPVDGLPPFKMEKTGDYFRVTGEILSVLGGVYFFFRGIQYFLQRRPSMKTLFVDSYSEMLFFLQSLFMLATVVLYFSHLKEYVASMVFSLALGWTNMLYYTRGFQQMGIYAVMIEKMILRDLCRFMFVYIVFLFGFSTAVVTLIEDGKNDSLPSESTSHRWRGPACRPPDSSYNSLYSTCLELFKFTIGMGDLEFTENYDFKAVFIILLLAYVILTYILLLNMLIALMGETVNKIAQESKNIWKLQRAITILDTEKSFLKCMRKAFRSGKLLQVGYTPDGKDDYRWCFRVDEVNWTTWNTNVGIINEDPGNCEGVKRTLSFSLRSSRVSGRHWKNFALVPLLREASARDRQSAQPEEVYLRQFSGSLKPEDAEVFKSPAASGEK
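Cells expressing TRPV1 were dye-loaded with Fluo-8 and read kinetically: 10 s baseline, 3 min after compound (agonist portion), then 2 min after EC20 capsaicin (allosteric enhancer portion). Calcium-bound dye fluorescence at 480/520 nm.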
uPA generation = inhibitors of cell surface uPA generation. AID 540303. cell surface uPA generation assay, qHTS. Potency, µM (highest dose often 38.3 µM), for the others: top-dose activity change, negative = inhibition, usual class: inhibitors. 330,000 tested, 0.31% active; active = well fitted inhibition curve with a large enough effect; inconclusive = small, poorly fitted or top-dose-only effect; inactive = no such curve, though single readings can be large or run the other way; tested in mouse RAW 264.7 cells; also: potency is read from the fitted curve at half-maximal effect; % is scaled to controls: 0 for no effect and ±100 for the full control effect; nearly all actives have a fitted effect of over 55% in size
TRPV1 agonist = agonists of human vanilloid receptor 1 (TRPV1); Q8NER1; TRPV1-expressing cells, Fluo-8 calcium influx, agonist mode; activation, % at 8.33 µM; 320,000 tested, 0.19% active; in the data active = activation above about 80%; inconclusive = between about 30% and that limit; also: 0% is about no effect
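Cells expressing TRPV1 were dye-loaded with Fluo-8 and read kinetically: 10 s baseline, 3 min after compound (agonist portion), then 2 min after EC20 capsaicin (allosteric enhancer portion). Calcium-bound dye fluorescence at 480/520 nm.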
VP16 counter = counter-screen for ROR gamma inhibitors: Gal4-VP16 reporter; Drosophila S2 Gal4-VP16 UAS-luciferase, luminescence, 20 h; Potency, µM (series often up to 53.6 µM), without a hit: top-dose activity, negative = inhibition, actives largely listed as inhibitors; 310,000 tested, 3.5% active; AID 2546;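 also: Gal4-VP16 expression switched on by copper sulfate through the metallothionein promoter; potency is read from the fitted curve at half-maximal effect; % is scaled to controls: 0 for no effect and ±100 for the full control effect; nearly all actives have a fitted effect of over 50% in size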
Numbers without * were called inactive; [ ] = another dose, or the depositor's remark. Unless noted, calls follow the shape of the dose curve; as a rule, active = well fitted curve in the direction sought with a large enough effect; inconclusive = small, poorly fitted or top-dose-only effect, or another doubt; inactive = no such curve, though single readings can be large; an effect the other way counts as inactive or inconclusive.

`COc1ccc(C(=O)NC2(C(F)(F)F)C(=O)Nc3c2c(=O)[nH]c(=O)n3CCc2ccc(OC)c(OC)c2)cc1` (stereo unspecified) gave RORgamma inh -16%, TRPV1 potentiator 13, uPA generation -1%, TRPV1 agonist -1 and VP16 counter -15%.
`O=C(CCS(=O)(=O)c1cccc2nonc12)Nc1ccc(Br)cc1` gave RORgamma inh inconclusive, TRPV1 potentiator 2, uPA generation -11%, TRPV1 agonist inconclusive and VP16 counter 30%.
Screening C(=C\c1ccccc1)/C=N/Nc1nc2ccccc2[nH]1 returned RORgamma inh 3.2µM*, TRPV1 potentiator 26, uPA generation 4µM*, TRPV1 agonist -3 and VP16 counter 5µM*.
Screening COC(=O)/C=C1/S/C(=N/N=C/c2ccco2)NC1=O returned RORgamma inh 14µM*, TRPV1 potentiator 7, uPA generation 5%, TRPV1 agonist -1 and VP16 counter inconclusive.
Screening CC1CCN(C(=S)c2cn(Cc3ccccc3F)c3ccccc23)CC1 returned RORgamma inh 0.89µM*, TRPV1 potentiator 10, uPA generation 1%, TRPV1 agonist 2 and VP16 counter 4.5µM*.
For CCc1cc(C(=O)c2ccc(Br)cc2)c(NC(=O)CN(CC)CC)s1 the results were RORgamma inh 6.3µM*, TRPV1 potentiator 3, uPA generation 18%, TRPV1 agonist 0 and VP16 counter 11µM*.
CCOc1ccccc1CNCCOC was read as RORgamma inh -18%, TRPV1 potentiator -1, uPA generation 0%, TRPV1 agonist 0 and VP16 counter 4%.
Screening CCCCN(C)S(=O)(=O)c1ccc(C(=O)Nc2nnc(C3=COCCO3)o2)cc1 returned RORgamma inh 0.71µM*, TRPV1 potentiator -12, uPA generation 3%, TRPV1 agonist -2 and VP16 counter 1.8µM*.
Cc1ccc(C)c(OC(=O)c2cccc(S(=O)(=O)N3CCN(C)CC3)c2)c1 was read as RORgamma inh 42%, TRPV1 potentiator 6, uPA generation -7%, TRPV1 agonist 18 and VP16 counter -3%.
Screening O=C1CCCC2=C1C(c1ccccc1)NC(=S)N2 (stereo unspecified) returned RORgamma inh -1%, TRPV1 potentiator -1, uPA generation 3%, TRPV1 agonist -5 and VP16 counter -21%.
Screening COC(=O)c1ccc(C)c(NC(=S)NCc2ccc(Cl)cc2)c1 returned RORgamma inh 8.9µM*, TRPV1 potentiator 10, uPA generation 3%, TRPV1 agonist inconclusive and VP16 counter 14µM*.
CC(C)Oc1cccc(C(=O)Nc2ncn[nH]2)c1 was read as RORgamma inh 16µM*, TRPV1 potentiator 16, uPA generation 0%, TRPV1 agonist 3 and VP16 counter inconclusive.
Cc1cc(C(=O)N=Nc2c(O)n(C(C)C)c3ccccc23)n[nH]1 was read as RORgamma inh 11µM*, TRPV1 potentiator -26, uPA generation -7%, TRPV1 agonist 1 and VP16 counter inconclusive.
For O=C(CCCN1C(=O)c2ccccc2C1=O)Nc1ccccc1 the results were RORgamma inh 1%, TRPV1 potentiator -6, uPA generation 13%, TRPV1 agonist 6 and VP16 counter -1%.
For CCCOc1ccc(CC(=O)NCCc2ccccc2)cc1OC the results were RORgamma inh -17%[1.91 µM], TRPV1 potentiator -12, uPA generation 8%, TRPV1 agonist inconclusive and VP16 counter -1%.
Screening CNC(=O)c1ccc(NC(=O)C2CCN(S(=O)(=O)c3cccc(C(F)(F)F)c3)CC2)cc1 returned TRPV1 potentiator -5, uPA generation 4% and TRPV1 agonist inconclusive.
CCOc1cc(/C=C2\CCC/C(=C\c3cc(Cl)c(O)c(OCC)c3)C2=O)cc(Cl)c1O was read as RORgamma inh inconclusive, TRPV1 potentiator -9, uPA generation -7%, TRPV1 agonist 2 and VP16 counter 11µM*.
For C[C@@H]1CCN=C(N)S1 the results were RORgamma inh 11% and VP16 counter 3%.
S=C(c1ccco1)N1CCOCC1 was read as uPA generation -1%.
`O=C(/C=C/c1ccc(F)cc1)NC(=S)N1CCN(Cc2ccccc2)CC1` gave RORgamma inh 2.5µM*, TRPV1 potentiator -3, uPA generation 7%, TRPV1 agonist inconclusive and VP16 counter 7.1µM*.
`Cc1cc(NC(=O)COC(=O)CCNS(=O)(=O)c2ccccc2)n(-c2ccccc2)n1` gave TRPV1 potentiator -6, uPA generation -4% and TRPV1 agonist 1.
`COc1cc([N+](=O)[O-])cc(/C=N/NC(=O)c2cccnc2)c1O` gave RORgamma inh -21%, TRPV1 potentiator -14, uPA generation 3%, TRPV1 agonist 2 and VP16 counter -16%.
Screening Cc1[nH]n(-c2ccccc2)c(=O)c1C=NCc1ccco1 returned RORgamma inh -35%, TRPV1 potentiator 2, TRPV1 agonist 1 and VP16 counter 6%.
COc1cc(C(=O)NC(C)CCn2cccn2)ccc1OC1CCN(C(C)=O)CC1 (stereo unspecified) was read as RORgamma inh 13%, TRPV1 potentiator -12, uPA generation 5%, TRPV1 agonist 1 and VP16 counter 0%.
For Cc1ccc(S(=O)(=O)N2CCOCC2)cc1C(=O)NC(=S)N1CC(C)OC(C)C1 (stereo unspecified) the results were RORgamma inh 4.5µM*, TRPV1 potentiator -3, uPA generation -2%, TRPV1 agonist 3 and VP16 counter 16µM*.
For CCOc1ccc2nc(NC(=O)c3cnccn3)sc2c1 the results were RORgamma inh 1.6µM*, TRPV1 potentiator -17, uPA generation 2%, TRPV1 agonist 12 and VP16 counter inconclusive.
`O=C(NCCCN1CCCC1=O)C1CCN(S(=O)(=O)c2cccc(Cl)c2Cl)CC1` gave TRPV1 potentiator 0, uPA generation 16% and TRPV1 agonist -2.
`CCNc1nc(-c2ccc(OC(F)F)cc2)c(C)s1` gave RORgamma inh 11µM*, TRPV1 potentiator -4, uPA generation -1%, TRPV1 agonist -3 and VP16 counter -56%.
`CC(=O)OC[C@@H]1O[C@H](C/C=N\OCC[C@H]2C=C[C@H](OC(C)=O)[C@@H](COC(C)=O)O2)C=C[C@@H]1OC(C)=O` gave RORgamma inh -22%[10 µM] and VP16 counter -4%[10 µM].
For C=CCN(CC=C)C(=O)c1ccc2nc(Cc3ccc(OC)c(OC)c3)oc2c1 the results were RORgamma inh inconclusive, TRPV1 potentiator -6, uPA generation -13%, TRPV1 agonist inconclusive and VP16 counter 13µM*.
O=C(c1cccs1)c1no[n+]([O-])c1C(=O)c1cccs1 was read as RORgamma inh 11µM*, TRPV1 potentiator 29, uPA generation -12%, TRPV1 agonist -3 and VP16 counter 11µM*.
Screening Cn1nc(C(C)(C)C)cc1C(=O)NCc1cc(F)cc2c1OCOC2 returned RORgamma inh inconclusive, uPA generation -20% and VP16 counter 3.5µM*.
For O=C(N/N=C/c1cccc2cccnc12)c1ccccc1O the results were RORgamma inh 0.35µM*, TRPV1 potentiator -22, uPA generation 5µM*, TRPV1 agonist 15 and VP16 counter 0.79µM*.
